# Reference: publication PMC10812921, “Transcriptional Coactivator BOB1 (OBF1, OCA-B) Modulates the Specificity of DNA Recognition by the POU-Domain Factors OCT1 and OCT2 in a Monomeric Configuration”
# Tests used:
# [1] = molecular target: POU1 (OCT1 POU domain) (human, UniProt P14859 260-458); test: EMSA-SELEX-seq; no BOB1; 20 mM Tris-HCl pH 7.6, 140 mM NaCl, 10% glycerol, 0.5 mM EDTA, 0.05% Triton X-100, 0.1 mg/mL BSA, 0.1 mg/mL poly(dI-dC), 5 mM DTT, room temperature, 20 min; high values mean tight binding; details: protein: recombinant; dsDNA, one strand shown
# Sequence of POU1 (OCT1 POU domain) (P14859 260-458): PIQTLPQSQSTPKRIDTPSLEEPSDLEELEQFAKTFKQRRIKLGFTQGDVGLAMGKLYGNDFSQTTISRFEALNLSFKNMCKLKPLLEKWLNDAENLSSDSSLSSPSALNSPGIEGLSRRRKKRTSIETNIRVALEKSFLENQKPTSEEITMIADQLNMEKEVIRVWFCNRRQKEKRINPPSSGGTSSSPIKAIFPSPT
# Procedure, shortened: (§1)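 Binding preference is reported as the percentage of sequenced 8-mers that match a motif pattern. Tagged POU-domain proteins were made in E. coli BL21, purified under denaturing conditions and renatured. A 30 ng portion was combined with 300 ng of a PCR-amplified double-stranded random 35-nt library, with or without 28 ng coactivator protein, in 20 μL Tris–HCl pH 7.6 binding buffer for 20 min at RT. Complex bands were excised from native 6% PAGE, eluted and PCR-amplified over four rounds before Illumina sequencing.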
# [2] = molecular target: T1, POU2 (OCT2 POU domain) (human, UniProt P09086 175-386); test: as above; details: protein: recombinant; dsDNA, one strand shown
# T1 sequence: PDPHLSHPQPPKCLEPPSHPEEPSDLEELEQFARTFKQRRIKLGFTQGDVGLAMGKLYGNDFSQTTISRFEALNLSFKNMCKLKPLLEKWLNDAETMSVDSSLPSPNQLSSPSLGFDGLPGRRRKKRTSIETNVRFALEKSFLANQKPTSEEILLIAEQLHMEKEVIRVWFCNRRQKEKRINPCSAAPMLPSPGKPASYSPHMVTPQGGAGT
# Procedure, shortened: as §1
# [3] = molecular target: POU1 (OCT1 POU domain);BOB1 (OBF1, OCA-B) (human;human, UniProt P14859;Q16633 260-458;1-256, |); test: EMSA-SELEX-seq; with BOB1 (ternary complex band); 20 mM Tris-HCl pH 7.6, 140 mM NaCl, 10% glycerol, 0.5 mM EDTA, 0.05% Triton X-100, 0.1 mg/mL BSA, 0.1 mg/mL poly(dI-dC), 5 mM DTT, room temperature, 20 min; high values mean tight binding; details: protein: recombinant;recombinant; copies: 1;1; dsDNA, one strand shown
# Procedure, shortened: as §1
# [4] = molecular target: T2, POU2 (OCT2 POU domain);BOB1 (OBF1, OCA-B) (human;human, UniProt P09086;Q16633 175-386;1-256, |); test: as above; details: protein: recombinant;recombinant; copies: 1;1; dsDNA, one strand shown
# T2 sequence 1: T1 sequence
# T2 sequence 2: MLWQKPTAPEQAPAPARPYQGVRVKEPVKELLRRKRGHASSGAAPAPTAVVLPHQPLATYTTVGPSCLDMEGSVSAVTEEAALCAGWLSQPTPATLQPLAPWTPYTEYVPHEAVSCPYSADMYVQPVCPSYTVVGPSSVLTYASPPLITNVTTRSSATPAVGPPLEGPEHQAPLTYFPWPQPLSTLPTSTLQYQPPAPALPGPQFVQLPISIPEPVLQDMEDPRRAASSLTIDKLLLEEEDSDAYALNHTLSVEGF
# Procedure, shortened: as §1
Sequence,binding signal [1],binding signal [2],binding signal [3],binding signal [4]
AACGTAAG,0.0301 % of ANNNNAAN 8-mers,0.0351 % of ANNNNAAN 8-mers,0.0336 % of ANNNNAAN 8-mers,0.0305 % of ANNNNAAN 8-mers
AGTTTAAA,0.0881 % of ANNNNAAN 8-mers,0.0938 % of ANNNNAAN 8-mers,0.0808 % of ANNNNAAN 8-mers,0.0751 % of ANNNNAAN 8-mers
AATATAAA,0.156 % of ANNNNAAN 8-mers,0.178 % of ANNNNAAN 8-mers,0.107 % of ANNNNAAN 8-mers,0.101 % of ANNNNAAN 8-mers
AAATCAAA,0.133 % of ANNNNAAN 8-mers,0.117 % of ANNNNAAN 8-mers,0.194 % of ANNNNAAN 8-mers,0.136 % of ANNNNAAN 8-mers
ACTGTAAG,0.0225 % of ANNNNAAN 8-mers,0.027 % of ANNNNAAN 8-mers,0.0265 % of ANNNNAAN 8-mers,0.0264 % of ANNNNAAN 8-mers
AATTGAAA,0.113 % of ANNNNAAN 8-mers,0.131 % of ANNNNAAN 8-mers,0.114 % of ANNNNAAN 8-mers,0.0817 % of ANNNNAAN 8-mers
ATGAAAAT,0.373 % of ANNNNAAN 8-mers,0.304 % of ANNNNAAN 8-mers,0.619 % of ANNNNAAN 8-mers,0.518 % of ANNNNAAN 8-mers
AAATTAAG,0.303 % of ANNNNAAN 8-mers,0.342 % of ANNNNAAN 8-mers,0.238 % of ANNNNAAN 8-mers,0.319 % of ANNNNAAN 8-mers
ATTGTAAG,0.0507 % of ANNNNAAN 8-mers,0.0685 % of ANNNNAAN 8-mers,0.0593 % of ANNNNAAN 8-mers,0.0594 % of ANNNNAAN 8-mers
ATTAGAAT,0.5 % of ANNNNAAN 8-mers,0.61 % of ANNNNAAN 8-mers,0.133 % of ANNNNAAN 8-mers,0.18 % of ANNNNAAN 8-mers
AAACCAAC,0.0206 % of ANNNNAAN 8-mers,0.0104 % of ANNNNAAN 8-mers,0.0199 % of ANNNNAAN 8-mers,0.0215 % of ANNNNAAN 8-mers
ACGCAAAT,0.564 % of ANNNNAAN 8-mers,0.409 % of ANNNNAAN 8-mers,1.27 % of ANNNNAAN 8-mers,1.38 % of ANNNNAAN 8-mers
AATTCAAT,0.121 % of ANNNNAAN 8-mers,0.125 % of ANNNNAAN 8-mers,0.0948 % of ANNNNAAN 8-mers,0.125 % of ANNNNAAN 8-mers
AGTTAAAC,0.0461 % of ANNNNAAN 8-mers,0.0593 % of ANNNNAAN 8-mers,0.0499 % of ANNNNAAN 8-mers,0.0553 % of ANNNNAAN 8-mers
AGATGAAT,0.119 % of ANNNNAAN 8-mers,0.171 % of ANNNNAAN 8-mers,0.0765 % of ANNNNAAN 8-mers,0.09 % of ANNNNAAN 8-mers
ACCTGAAT,0.0583 % of ANNNNAAN 8-mers,0.0656 % of ANNNNAAN 8-mers,0.0359 % of ANNNNAAN 8-mers,0.0438 % of ANNNNAAN 8-mers
ATCAGAAT,0.085 % of ANNNNAAN 8-mers,0.116 % of ANNNNAAN 8-mers,0.0777 % of ANNNNAAN 8-mers,0.0784 % of ANNNNAAN 8-mers
AAGGGAAC,0.0389 % of ANNNNAAN 8-mers,0.0506 % of ANNNNAAN 8-mers,0.0363 % of ANNNNAAN 8-mers,0.0305 % of ANNNNAAN 8-mers
ACGTTAAA,0.0412 % of ANNNNAAN 8-mers,0.0506 % of ANNNNAAN 8-mers,0.0371 % of ANNNNAAN 8-mers,0.0421 % of ANNNNAAN 8-mers
ATTATAAA,0.152 % of ANNNNAAN 8-mers,0.204 % of ANNNNAAN 8-mers,0.0691 % of ANNNNAAN 8-mers,0.0801 % of ANNNNAAN 8-mers
ACGTCAAG,0.0191 % of ANNNNAAN 8-mers,0.0253 % of ANNNNAAN 8-mers,0.0203 % of ANNNNAAN 8-mers,0.0198 % of ANNNNAAN 8-mers
ATCACAAG,0.0225 % of ANNNNAAN 8-mers,0.0334 % of ANNNNAAN 8-mers,0.0328 % of ANNNNAAN 8-mers,0.0446 % of ANNNNAAN 8-mers
ATACAAAC,0.0648 % of ANNNNAAN 8-mers,0.0512 % of ANNNNAAN 8-mers,0.0819 % of ANNNNAAN 8-mers,0.0528 % of ANNNNAAN 8-mers
AAGAGAAG,0.0339 % of ANNNNAAN 8-mers,0.0403 % of ANNNNAAN 8-mers,0.0402 % of ANNNNAAN 8-mers,0.0438 % of ANNNNAAN 8-mers
ATAAAAAC,0.066 % of ANNNNAAN 8-mers,0.0633 % of ANNNNAAN 8-mers,0.0562 % of ANNNNAAN 8-mers,0.0495 % of ANNNNAAN 8-mers
AAGCAAAC,0.0606 % of ANNNNAAN 8-mers,0.0386 % of ANNNNAAN 8-mers,0.0878 % of ANNNNAAN 8-mers,0.057 % of ANNNNAAN 8-mers
AGAGCAAA,0.0374 % of ANNNNAAN 8-mers,0.0293 % of ANNNNAAN 8-mers,0.0433 % of ANNNNAAN 8-mers,0.0413 % of ANNNNAAN 8-mers
AGAGAAAC,0.0221 % of ANNNNAAN 8-mers,0.0247 % of ANNNNAAN 8-mers,0.0332 % of ANNNNAAN 8-mers,0.0231 % of ANNNNAAN 8-mers
ACGTTAAC,0.024 % of ANNNNAAN 8-mers,0.0316 % of ANNNNAAN 8-mers,0.0234 % of ANNNNAAN 8-mers,0.0289 % of ANNNNAAN 8-mers
ACTATAAT,0.0595 % of ANNNNAAN 8-mers,0.0748 % of ANNNNAAN 8-mers,0.0472 % of ANNNNAAN 8-mers,0.0388 % of ANNNNAAN 8-mers
